According to PubChem BioAssay AID743441 (Broad Institute, 2014):
Results with a measured potency or affinity are listed apart. Activity calls are given as the source filed them.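 Rule for the calls: active = cell toxicity seen as a signal drop, with half-maximal potency at most twice the top valid dose; inconclusive = flat curve with a partial drop, or a poor fit; inactive = the rest, including rises in signal.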

Assay: HEK293T cell cytotoxicity, dose response, cytotoxicity control, CellTiter-Glo luminescence, cherry-picked samples, set 4 (AID 743441)
Conditions: HEK293T viability, ATP luminescence CellTiter-Glo, 72 h; series mostly up to 26 µM

Structure (SMILES)	outcome
C[C@@H]1CCCCO[C@H](CN(C)C(=O)CCCN(C)C)[C@H](C)CN([C@@H](C)CO)C(=O)c2cc(NC(=O)Nc3cccc4ccccc34)ccc2O1	inactive
CCOC(=O)c1c(NC(=O)Cc2cccs2)sc(C)c1C	inactive
Cc1ccc(C)c(NC(=O)CSc2nc3nc(-c4cccs4)cc(C(F)(F)F)c3c(=O)[nH]2)c1	inactive
COc1ccc(NC(=O)c2ccc(-c3ccc([N+](=O)[O-])cc3)o2)cc1	inactive
CSc1nc(N)nc(SC2C=CCCC2)c1C#N (stereo not drawn)	inactive
COc1ccc2[nH]c3c(=O)n(CCCCC(=O)NCCC(C)C)c(=S)[nH]c3c2c1	inactive
O=C(O)c1cc([N+](=O)[O-])ccc1NCc1ccccc1	inactive
Cc1cc(C)c(C#N)c(N2CCN(c3ccccc3)CC2)n1	inactive
COc1cccc(C(=O)Nc2cc(C)nn2-c2ccccc2)c1OC	inactive
COc1ccc(Nc2oc(-c3ccco3)nc2S(=O)(=O)c2ccc(F)cc2)cc1	inactive
CC1(Cc2ccccc2C#N)C(=O)Nc2cc(-c3ccccc3Cl)ccc21 (stereo not drawn)	inactive
Cc1[nH]c(=S)sc1Cc1ccc(Cl)c(Cl)c1	inactive
COC(=O)c1c(NC(=O)CCC(=O)O)sc(Cc2ccccc2)c1C	inactive
C[C@@H]1CCCCO[C@H](CN(C)CC2CC2)[C@H](C)CN([C@@H](C)CO)C(=O)c2cc(NC(=O)Nc3cccc4ccccc34)ccc2O1	inactive
Cc1noc(C)c1NC(=O)Nc1ccc2c(c1)C(=O)N([C@H](C)CO)C[C@@H](C)[C@@H](CN(C)C(=O)Nc1ccc3c(c1)OCO3)OCCCC[C@@H](C)O2	inactive
CC(CNc1ccc(Cl)cc1)(CNc1ccc(Cl)cc1)[N+](=O)[O-]	inactive
CC[C@H]1OC(=O)[C@H](C)[C@@H](O[C@H]2C[C@@](C)(OC)[C@@H](O)[C@H](C)O2)[C@H](C)[C@@H](O[C@@H]2O[C@H](C)C[C@H](N(C)C)[C@H]2O)[C@](C)(O)C[C@@H](C)[C@@H]2N[C@@H](COCCOC)O[C@H]([C@H]2C)[C@]1(C)O	inactive
Cc1ccc(S(=O)(=O)N2CC[C@H]3[C@H](CO)Nc4ccc(Br)cc4[C@H]32)cc1	inactive
